Our source for the growth values is PubChem BioAssay (NCI).

Compounds without any hit were thinned out: in the full panel of roughly 83,000, 20% have a hit.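 The test compound was applied at a single concentration to cells in 96-well plates for 48 hours, and percent growth was recorded.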 Unmarked numbers belong to inactive results. Calls of active or inactive are those of the source. The calls were made as follows: active = growth percent below 10; inactive = the rest.

What all share (assay): NCI-60 one-dose screen, 48 h (100 = growth as untreated, 0 = no growth, -100 = all killed)
One test concerns SK-MEL-2 melanoma. As to conditions: 10 µM.
Another test concerns EKVX NSCLC. As to conditions: 10 µM.
Another test concerns SN12C renal. As to conditions: 10 µM.
The test system of the next test is UO-31 renal. As to conditions: 10 µM.
In the next test the test system is TK-10 renal. As to conditions: 10 µM unless noted.
The next test has as its system ACHN renal. As to conditions: 10 µM.
For a further test, the system named is CAKI-1 renal. As to conditions: 10 µM.
The next test concerns A498 renal. As to conditions: 10 µM.
The subject of a further test is CCRF-CEM leukemia. As to conditions: 10 µM.
Another test has as its system MOLT-4 leukemia. As to conditions: 10 µM.

For the compound `CCNc1nc2c(cnn2C)c(=O)[nH]1`, the growth with SK-MEL-2 melanoma was 103%; in the test with EKVX NSCLC, 99.4%; in the test with SN12C renal, 103%; in the test on UO-31 renal it was 85.7%; in the test on TK-10 renal, 104%; with ACHN renal, 107%. Besides, the growth was 93.9% in the test on CAKI-1 renal, 97.1% in the test on A498 renal, 93.9% in the test on CCRF-CEM leukemia and 102% with MOLT-4 leukemia.

With `CCOC(=O)CCCS(C)(=O)=O`, the growth in the test on SK-MEL-2 melanoma was 90.7%; with EKVX NSCLC it was 113%; with SN12C renal, 97.4%; in the test with UO-31 renal, 90.5%; in the test with TK-10 renal, 102%; with ACHN renal, 104%. Further, the growth with CAKI-1 renal is 117%; in the test with A498 renal, 96.8%; with CCRF-CEM leukemia, 113%; in the test on MOLT-4 leukemia, 96.5%.

Turning to `C1CNC(C2=NCCN2)=N1`, the growth is 116% with SK-MEL-2 melanoma; 103% in the test on EKVX NSCLC; 102% in the test on SN12C renal; 90.2% in the test on UO-31 renal; 103% in the test on TK-10 renal; 109% in the test on ACHN renal. The growth was 99.2% in the test on CAKI-1 renal, 108% with A498 renal, 109% in the test on CCRF-CEM leukemia and 96.4% in the test with MOLT-4 leukemia.

Regarding `CC(=O)OCC1CCCO1` (stereo not given), the growth is 106% in the test with SK-MEL-2 melanoma; 96% with EKVX NSCLC; 103% in the test with SN12C renal; 92.2% with UO-31 renal; 94.9% in the test with TK-10 renal; 106% in the test with ACHN renal. Besides, the growth in the test with CAKI-1 renal is 101%; in the test on A498 renal it was 101%; in the test on CCRF-CEM leukemia, 107%; in the test on MOLT-4 leukemia, 97.6%.

As for `NC(=O)c1ccc(N=C(N)N=C(N)N)cc1`, the growth in the test on SK-MEL-2 melanoma was 121%; in the test with EKVX NSCLC, 73.5%; in the test on SN12C renal, 110%; in the test with UO-31 renal it was 78.5%; in the test with TK-10 renal it was 77.5%; with ACHN renal, 112%. For the same compound, the growth was 93.4% with CAKI-1 renal, 106% with A498 renal, 99.6% in the test with CCRF-CEM leukemia and 103% in the test with MOLT-4 leukemia.

Consider `Cc1cc(C)cc(NCCC#N)c1`, for which the growth with SK-MEL-2 melanoma was 98.3%; with EKVX NSCLC, 103%; in the test on SN12C renal, 110%; in the test with UO-31 renal, 96.5%; with TK-10 renal it was 129%; in the test on ACHN renal, 107%. The growth in the test with CAKI-1 renal was 107%; in the test with A498 renal it was 111%; in the test on CCRF-CEM leukemia, 96.8%; with MOLT-4 leukemia it was 91.4%.

Regarding `CC(=O)c1ccc(C(C)(C)C)cc1`, the growth in the test on SK-MEL-2 melanoma is 102%; with EKVX NSCLC, 106%; in the test on SN12C renal it was 97%; with UO-31 renal, 82.7%; in the test with TK-10 renal, 105%; in the test with ACHN renal it was 97.7%. The growth in the test with CAKI-1 renal was 92.7%; in the test on A498 renal it was 123%; with CCRF-CEM leukemia, 88.4%; in the test on MOLT-4 leukemia it was 98.9%.

On to `Cc1cc(N2CCC(N3CCCC3)CC2)nc(/N=C(\N)Nc2ccc(Cl)c(Cl)c2)n1`, for which the growth is -71.7% (active) in the test on SK-MEL-2 melanoma; 2.57% (active) with EKVX NSCLC; 93.7% in the test on SN12C renal; -97.4% (active) in the test on UO-31 renal; -86.3% (active) in the test on TK-10 renal; -27.8% (active) with ACHN renal. For the same compound, the growth in the test on CAKI-1 renal is -40.6% (active); in the test on A498 renal it was 45.7%; with CCRF-CEM leukemia, -11.8% (active); with MOLT-4 leukemia it was -19.8% (active).

In the case of `O=c1cc(-c2ccccc2)[nH]c(=S)[nH]1`, the growth in the test on SK-MEL-2 melanoma was 98.8%; with EKVX NSCLC, 129%; with SN12C renal, 102%; in the test on UO-31 renal it was 79.2%; with TK-10 renal it was 95.7%; in the test with ACHN renal, 96.7%. Further, the growth is 175% in the test with CAKI-1 renal, 97.6% in the test on A498 renal, 90.5% with CCRF-CEM leukemia and 95.3% in the test with MOLT-4 leukemia.

Take `CC(C)(O)C#CC#CC(C)(C)O`: the growth with SK-MEL-2 melanoma is 103%; in the test on EKVX NSCLC, 99.5%; with SN12C renal, 109%; in the test with UO-31 renal it was 99.1%; in the test on TK-10 renal it was 95.6%; with ACHN renal, 98.8%. The growth is 97.5% in the test on CAKI-1 renal, 93.6% with A498 renal, 98.6% with CCRF-CEM leukemia and 90.7% with MOLT-4 leukemia.

As to `Nc1nc(N)c2cc(S(=O)(=O)c3cccc(C(F)(F)F)c3)ccc2n1`, the growth in the test with SK-MEL-2 melanoma is 89.8%; with EKVX NSCLC, 44%; with SN12C renal, 33.7%; in the test on UO-31 renal it was 56%; in the test on TK-10 renal, 72.6%; with ACHN renal it was 38.4%. The growth in the test with CAKI-1 renal is 65.1%; in the test on A498 renal it was 78.4%; in the test with CCRF-CEM leukemia it was 45.8%; with MOLT-4 leukemia, 37.3%.

Turning to `COC(=O)Nc1nc2ccc(C(=O)c3ccc(F)cc3)cc2[nH]1`, the growth in the test on SK-MEL-2 melanoma was -20.1% (active); in the test with EKVX NSCLC, 36.7%; in the test with SN12C renal it was 29.8%; in the test with UO-31 renal, 1.98% (active); with TK-10 renal, 17.3%; with ACHN renal, 33.2%. Moreover, the growth in the test with CAKI-1 renal was 15.2%; in the test on A498 renal, 7.59% (active); with CCRF-CEM leukemia, -46% (active); in the test on MOLT-4 leukemia, -27% (active).

Regarding `S=C(Nc1ccccc1)N1CCCCC1`, the growth was 98% with SK-MEL-2 melanoma; 105% in the test on EKVX NSCLC; 102% with SN12C renal; 88.4% with UO-31 renal; 109% in the test with TK-10 renal; 94.5% in the test on ACHN renal. Also, the growth with CAKI-1 renal is 94.6%; with A498 renal, 77.6%; in the test on CCRF-CEM leukemia, 102%; with MOLT-4 leukemia, 98%.

For the compound `COc1cc(OC)c2ccc(=O)oc2c1`, the growth was 104% with SK-MEL-2 melanoma; 95.2% in the test with EKVX NSCLC; 97% with SN12C renal; 94.9% with UO-31 renal; 101% in the test on TK-10 renal; 104% in the test with ACHN renal. Further, the growth in the test on CAKI-1 renal is 113%; with A498 renal, 101%; with CCRF-CEM leukemia, 106%; with MOLT-4 leukemia, 115%.

On to `O=C1c2ccccc2C(=O)N1OCc1ccccc1`, for which the growth in the test with SK-MEL-2 melanoma was 96.7%; in the test with EKVX NSCLC, 98.7%; with SN12C renal, 110%; in the test with UO-31 renal, 79.1%; in the test with TK-10 renal, 133%; in the test with ACHN renal, 101%. The growth in the test with CAKI-1 renal is 95.2%; with A498 renal, 134%; with CCRF-CEM leukemia, 97.3%; in the test on MOLT-4 leukemia it was 93.7%.
